Results published in publication PMC7862700, “An all-to-all approach to the identification of sequence-specific readers for epigenetic DNA modifications on cytosine”.

What was measured:
Experiment in all cases: DAPPL (digital affinity profiling via proximity ligation, sequencing); 10 mM Tris-HCl pH 7.5, 50 mM NaCl, 1 mM DTT, 4% glycerol, room temperature, 30 min; GST-TFs on glutathione beads, 16-mer random dsDNA library, 0.1% formaldehyde crosslink after washing; high values mean tight binding
FLI1 = molecular target: T1, FLI1 (Homo sapiens, UniProt Q01543 1-452); conditions: protein: recombinant; tags: N-terminal GST; dsDNA, one strand shown
T1 sequence: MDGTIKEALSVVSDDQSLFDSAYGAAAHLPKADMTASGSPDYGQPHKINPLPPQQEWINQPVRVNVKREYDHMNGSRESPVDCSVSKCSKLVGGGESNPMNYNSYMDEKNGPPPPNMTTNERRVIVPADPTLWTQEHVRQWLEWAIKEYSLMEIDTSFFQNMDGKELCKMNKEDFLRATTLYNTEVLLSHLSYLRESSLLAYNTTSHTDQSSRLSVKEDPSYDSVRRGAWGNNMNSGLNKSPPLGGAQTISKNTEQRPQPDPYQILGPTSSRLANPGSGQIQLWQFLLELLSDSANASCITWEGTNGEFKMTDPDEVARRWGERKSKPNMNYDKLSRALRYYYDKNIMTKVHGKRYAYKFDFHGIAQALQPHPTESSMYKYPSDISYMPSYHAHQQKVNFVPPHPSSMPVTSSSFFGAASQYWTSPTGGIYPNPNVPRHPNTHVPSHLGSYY
Summary of the method: (§1)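 Human transcription factors carrying a GST fusion were produced in yeast, bound to glutathione beads, tagged with DNA barcodes and pooled together with a tag-only sample. Each pool was held with 200 nmole of a random double-stranded 16-mer DNA library in Tris/NaCl/DTT/glycerol buffer for 30 min at room temperature, then washed, crosslinked in 0.1% formaldehyde, proximity-ligated with BsaI/T4 ligase (1 h, 37 °C), PCR-amplified and sequenced on an Illumina NextSeq500. Binding signal is the read frequency of each hexamer for a given factor divided by its frequency in the tag-only sample.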

ELK1 = molecular target: T2, ELK1 (Homo sapiens, UniProt P19419 1-428); conditions: protein: recombinant; tags: N-terminal GST; dsDNA, one strand shown
T2 sequence: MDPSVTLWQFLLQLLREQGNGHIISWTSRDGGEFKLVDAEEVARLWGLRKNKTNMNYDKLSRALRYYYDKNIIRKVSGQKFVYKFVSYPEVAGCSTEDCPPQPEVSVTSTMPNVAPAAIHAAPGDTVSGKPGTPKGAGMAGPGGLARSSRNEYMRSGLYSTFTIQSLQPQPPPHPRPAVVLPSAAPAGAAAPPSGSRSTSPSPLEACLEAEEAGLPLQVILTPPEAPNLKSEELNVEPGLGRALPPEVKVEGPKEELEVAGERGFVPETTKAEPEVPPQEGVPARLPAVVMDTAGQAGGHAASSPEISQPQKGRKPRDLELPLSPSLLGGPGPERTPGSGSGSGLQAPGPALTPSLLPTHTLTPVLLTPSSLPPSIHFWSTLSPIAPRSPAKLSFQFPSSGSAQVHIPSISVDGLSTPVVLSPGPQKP
Summary of the method: as §1

GABPA = molecular target: T3, GABPA (Homo sapiens, UniProt Q06546 1-454); conditions: protein: recombinant; tags: N-terminal GST; dsDNA, one strand shown
T3 sequence: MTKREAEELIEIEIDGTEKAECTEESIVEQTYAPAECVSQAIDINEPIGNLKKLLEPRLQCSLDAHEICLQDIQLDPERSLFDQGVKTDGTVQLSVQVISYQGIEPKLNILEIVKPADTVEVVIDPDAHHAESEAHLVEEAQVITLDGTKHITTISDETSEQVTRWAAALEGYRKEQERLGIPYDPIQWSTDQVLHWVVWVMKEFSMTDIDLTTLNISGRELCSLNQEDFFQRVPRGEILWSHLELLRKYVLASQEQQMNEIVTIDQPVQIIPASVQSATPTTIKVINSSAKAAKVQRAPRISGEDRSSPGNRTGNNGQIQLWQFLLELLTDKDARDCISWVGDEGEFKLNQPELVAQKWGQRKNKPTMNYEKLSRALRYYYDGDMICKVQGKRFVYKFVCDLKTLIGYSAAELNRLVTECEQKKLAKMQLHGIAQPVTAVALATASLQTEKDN
Summary of the method: as §1

ERG = molecular target: T4, ERG (Homo sapiens, UniProt P11308 1-479); conditions: protein: recombinant; tags: N-terminal GST; dsDNA, one strand shown
T4 sequence: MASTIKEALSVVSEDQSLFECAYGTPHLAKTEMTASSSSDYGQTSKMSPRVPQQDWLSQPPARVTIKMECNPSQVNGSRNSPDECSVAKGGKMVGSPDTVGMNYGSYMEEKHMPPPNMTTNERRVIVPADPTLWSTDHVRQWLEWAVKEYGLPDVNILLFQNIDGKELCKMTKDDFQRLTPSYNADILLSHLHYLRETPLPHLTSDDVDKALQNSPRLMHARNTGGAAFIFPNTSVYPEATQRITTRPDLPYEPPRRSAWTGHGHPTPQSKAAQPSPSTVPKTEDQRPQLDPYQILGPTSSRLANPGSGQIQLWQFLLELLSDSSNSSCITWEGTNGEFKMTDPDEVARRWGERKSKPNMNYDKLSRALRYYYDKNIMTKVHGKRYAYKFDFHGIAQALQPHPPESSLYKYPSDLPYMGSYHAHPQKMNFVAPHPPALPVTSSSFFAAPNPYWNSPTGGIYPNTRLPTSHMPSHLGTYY
Summary of the method: as §1

ELF1 = ELF1 (Homo sapiens, UniProt P32519 1-619); conditions: protein: recombinant; tags: N-terminal GST; dsDNA, one strand shown
Sequence of ELF1 (P32519 whole entry): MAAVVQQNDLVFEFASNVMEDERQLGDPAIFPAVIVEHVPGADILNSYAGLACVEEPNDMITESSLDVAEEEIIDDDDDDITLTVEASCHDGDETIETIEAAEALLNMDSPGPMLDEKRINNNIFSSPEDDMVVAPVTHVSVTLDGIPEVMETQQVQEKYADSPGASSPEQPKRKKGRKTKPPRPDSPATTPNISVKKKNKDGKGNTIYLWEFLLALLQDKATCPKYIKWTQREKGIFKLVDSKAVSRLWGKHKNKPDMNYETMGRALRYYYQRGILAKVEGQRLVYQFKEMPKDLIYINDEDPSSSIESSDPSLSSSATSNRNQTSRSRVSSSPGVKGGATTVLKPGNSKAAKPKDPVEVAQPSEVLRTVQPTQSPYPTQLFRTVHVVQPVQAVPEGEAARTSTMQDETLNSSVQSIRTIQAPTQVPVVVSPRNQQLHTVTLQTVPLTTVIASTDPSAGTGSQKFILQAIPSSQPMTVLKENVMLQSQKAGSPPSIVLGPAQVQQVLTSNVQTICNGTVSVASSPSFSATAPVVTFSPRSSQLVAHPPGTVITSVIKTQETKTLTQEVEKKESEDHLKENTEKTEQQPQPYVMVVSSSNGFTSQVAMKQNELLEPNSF
Summary of the method: as §1

EHF = molecular target: T5, EHF (Homo sapiens, UniProt Q9NZC4 1-300); conditions: protein: recombinant; tags: N-terminal GST; dsDNA, one strand shown
T5 sequence: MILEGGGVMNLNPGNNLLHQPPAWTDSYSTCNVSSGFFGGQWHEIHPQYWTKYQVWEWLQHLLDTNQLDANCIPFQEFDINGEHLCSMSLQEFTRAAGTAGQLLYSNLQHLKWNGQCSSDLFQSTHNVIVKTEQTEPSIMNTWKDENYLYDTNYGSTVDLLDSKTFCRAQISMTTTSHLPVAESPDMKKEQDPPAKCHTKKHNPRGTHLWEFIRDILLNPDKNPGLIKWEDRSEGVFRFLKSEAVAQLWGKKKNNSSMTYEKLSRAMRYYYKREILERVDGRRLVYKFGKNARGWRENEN
Summary of the method: as §1

SPI1 = SPI1 (Homo sapiens, UniProt P17947 1-270); conditions: protein: recombinant; tags: N-terminal GST; dsDNA, one strand shown
Summary of the method: as §1

SPIB = SPIB (Homo sapiens, UniProt Q01892 1-262); conditions: protein: recombinant; tags: N-terminal GST; dsDNA, one strand shown
Sequence of SPIB (Q01892 whole entry): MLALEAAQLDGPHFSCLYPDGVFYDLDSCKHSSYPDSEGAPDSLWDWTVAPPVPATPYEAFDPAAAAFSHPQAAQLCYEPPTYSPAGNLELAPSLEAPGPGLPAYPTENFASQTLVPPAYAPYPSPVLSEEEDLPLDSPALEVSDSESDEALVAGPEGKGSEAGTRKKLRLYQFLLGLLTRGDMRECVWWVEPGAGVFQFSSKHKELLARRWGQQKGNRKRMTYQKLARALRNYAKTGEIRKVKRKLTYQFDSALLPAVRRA
Summary of the method: as §1

ELK3 = molecular target: T6, ELK3 (Homo sapiens, UniProt P41970 1-407); conditions: protein: recombinant; tags: N-terminal GST; dsDNA, one strand shown
T6 sequence: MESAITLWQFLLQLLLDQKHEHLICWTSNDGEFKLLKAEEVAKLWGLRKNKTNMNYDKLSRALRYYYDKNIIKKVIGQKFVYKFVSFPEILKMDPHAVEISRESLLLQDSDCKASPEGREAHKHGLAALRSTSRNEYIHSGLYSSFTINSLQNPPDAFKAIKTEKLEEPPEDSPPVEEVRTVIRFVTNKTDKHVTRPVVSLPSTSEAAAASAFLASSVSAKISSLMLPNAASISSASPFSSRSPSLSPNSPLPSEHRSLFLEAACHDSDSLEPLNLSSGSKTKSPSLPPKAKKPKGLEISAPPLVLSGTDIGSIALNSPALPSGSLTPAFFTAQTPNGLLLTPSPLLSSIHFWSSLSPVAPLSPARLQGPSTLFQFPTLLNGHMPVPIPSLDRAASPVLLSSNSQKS
Summary of the method: as §1

FEV = molecular target: T7, FEV (Homo sapiens, UniProt Q99581 1-238); conditions: protein: recombinant; tags: N-terminal GST; dsDNA, one strand shown
T7 sequence: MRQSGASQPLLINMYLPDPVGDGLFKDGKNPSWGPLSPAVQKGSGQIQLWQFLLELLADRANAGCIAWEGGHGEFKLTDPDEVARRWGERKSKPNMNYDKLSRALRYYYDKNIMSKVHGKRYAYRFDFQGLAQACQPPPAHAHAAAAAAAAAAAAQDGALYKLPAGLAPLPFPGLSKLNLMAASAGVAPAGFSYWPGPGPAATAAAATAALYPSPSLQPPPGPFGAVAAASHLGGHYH
Summary of the method: as §1

ETV5 = ETV5 (Homo sapiens, UniProt P41161 1-510); conditions: protein: recombinant; tags: N-terminal GST; dsDNA, one strand shown
Sequence of ETV5 (P41161 whole entry): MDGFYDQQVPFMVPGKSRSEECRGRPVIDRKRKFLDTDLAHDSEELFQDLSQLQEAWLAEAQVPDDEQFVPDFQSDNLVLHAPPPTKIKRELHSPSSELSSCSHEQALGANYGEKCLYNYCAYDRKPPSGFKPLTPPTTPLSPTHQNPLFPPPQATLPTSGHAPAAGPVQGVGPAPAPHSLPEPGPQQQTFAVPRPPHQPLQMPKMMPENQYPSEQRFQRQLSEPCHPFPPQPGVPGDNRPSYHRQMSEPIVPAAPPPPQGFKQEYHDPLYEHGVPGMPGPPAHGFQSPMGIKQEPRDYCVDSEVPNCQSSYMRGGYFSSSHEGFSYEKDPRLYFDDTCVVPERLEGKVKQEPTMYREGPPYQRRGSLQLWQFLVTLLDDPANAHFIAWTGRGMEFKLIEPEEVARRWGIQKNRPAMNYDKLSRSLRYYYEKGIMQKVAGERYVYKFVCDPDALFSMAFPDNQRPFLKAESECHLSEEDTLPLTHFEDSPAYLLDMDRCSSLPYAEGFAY
Summary of the method: as §1

HSF1 = HSF1 (Homo sapiens, UniProt Q00613 1-529); conditions: protein: recombinant; tags: N-terminal GST; chain copies: 3; dsDNA, one strand shown
Sequence of HSF1 (Q00613 whole entry): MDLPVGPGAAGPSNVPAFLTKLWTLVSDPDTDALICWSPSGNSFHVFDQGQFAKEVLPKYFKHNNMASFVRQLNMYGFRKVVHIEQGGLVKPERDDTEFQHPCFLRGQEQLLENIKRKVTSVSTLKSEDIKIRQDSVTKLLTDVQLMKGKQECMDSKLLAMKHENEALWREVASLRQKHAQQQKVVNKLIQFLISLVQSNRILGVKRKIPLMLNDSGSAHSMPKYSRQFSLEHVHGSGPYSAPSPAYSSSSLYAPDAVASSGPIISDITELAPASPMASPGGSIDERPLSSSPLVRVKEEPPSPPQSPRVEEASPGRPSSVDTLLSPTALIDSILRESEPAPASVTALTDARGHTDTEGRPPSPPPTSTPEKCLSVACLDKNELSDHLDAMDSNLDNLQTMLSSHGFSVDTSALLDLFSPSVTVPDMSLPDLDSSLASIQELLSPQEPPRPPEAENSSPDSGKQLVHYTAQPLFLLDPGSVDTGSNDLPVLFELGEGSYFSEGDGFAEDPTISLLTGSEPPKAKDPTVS
Summary of the method: as §1

SPIC = molecular target: T8, SPIC (Homo sapiens, UniProt Q8N5J4 1-248); conditions: protein: recombinant; tags: N-terminal GST; dsDNA, one strand shown
T8 sequence: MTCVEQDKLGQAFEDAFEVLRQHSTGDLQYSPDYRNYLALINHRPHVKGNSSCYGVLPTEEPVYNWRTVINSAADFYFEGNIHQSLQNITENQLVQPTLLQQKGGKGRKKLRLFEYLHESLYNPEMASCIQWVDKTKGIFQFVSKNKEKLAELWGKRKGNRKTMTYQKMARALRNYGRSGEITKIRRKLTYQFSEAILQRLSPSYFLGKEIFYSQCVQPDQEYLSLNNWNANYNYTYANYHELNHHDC
Summary of the method: as §1

ELF4 = ELF4 (Homo sapiens, UniProt Q99607 1-663); conditions: protein: recombinant; tags: N-terminal GST; dsDNA, one strand shown
Sequence of ELF4 (Q99607 whole entry): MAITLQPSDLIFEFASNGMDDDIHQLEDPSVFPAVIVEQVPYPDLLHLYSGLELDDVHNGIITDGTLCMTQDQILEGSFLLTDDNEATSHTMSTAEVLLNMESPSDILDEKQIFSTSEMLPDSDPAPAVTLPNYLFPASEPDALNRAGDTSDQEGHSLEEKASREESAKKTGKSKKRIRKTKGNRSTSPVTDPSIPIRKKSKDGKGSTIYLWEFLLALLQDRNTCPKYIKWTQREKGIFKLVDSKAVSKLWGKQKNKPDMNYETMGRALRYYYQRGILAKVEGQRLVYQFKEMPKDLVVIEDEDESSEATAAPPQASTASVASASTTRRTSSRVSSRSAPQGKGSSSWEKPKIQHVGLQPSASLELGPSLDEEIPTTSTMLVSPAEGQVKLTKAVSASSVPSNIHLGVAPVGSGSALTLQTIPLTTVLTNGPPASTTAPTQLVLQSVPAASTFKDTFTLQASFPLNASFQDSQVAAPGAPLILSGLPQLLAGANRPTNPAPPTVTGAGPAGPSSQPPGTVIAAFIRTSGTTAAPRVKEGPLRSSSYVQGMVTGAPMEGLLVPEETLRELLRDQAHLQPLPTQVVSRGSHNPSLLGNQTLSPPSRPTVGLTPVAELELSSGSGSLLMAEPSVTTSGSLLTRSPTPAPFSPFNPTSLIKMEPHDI
Summary of the method: as §1

ELK4 = molecular target: T9, ELK4 (Homo sapiens, UniProt P28324-2 1-405); conditions: protein: recombinant; tags: N-terminal GST; dsDNA, one strand shown
T9 sequence: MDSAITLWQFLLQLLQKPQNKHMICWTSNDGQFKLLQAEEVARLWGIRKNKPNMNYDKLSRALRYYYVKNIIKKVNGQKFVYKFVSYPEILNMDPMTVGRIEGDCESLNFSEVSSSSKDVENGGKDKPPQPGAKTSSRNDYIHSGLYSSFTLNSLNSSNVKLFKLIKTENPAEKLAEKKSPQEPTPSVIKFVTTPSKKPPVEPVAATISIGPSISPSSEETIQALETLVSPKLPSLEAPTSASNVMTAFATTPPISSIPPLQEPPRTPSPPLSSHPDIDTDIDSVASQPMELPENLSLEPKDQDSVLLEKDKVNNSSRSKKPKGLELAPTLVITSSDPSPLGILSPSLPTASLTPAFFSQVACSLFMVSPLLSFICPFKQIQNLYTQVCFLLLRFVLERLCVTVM
Summary of the method: as §1

ETV2 = molecular target: T10, ETV2 (Homo sapiens, UniProt O00321 1-342); conditions: protein: recombinant; tags: N-terminal GST; dsDNA, one strand shown
T10 sequence: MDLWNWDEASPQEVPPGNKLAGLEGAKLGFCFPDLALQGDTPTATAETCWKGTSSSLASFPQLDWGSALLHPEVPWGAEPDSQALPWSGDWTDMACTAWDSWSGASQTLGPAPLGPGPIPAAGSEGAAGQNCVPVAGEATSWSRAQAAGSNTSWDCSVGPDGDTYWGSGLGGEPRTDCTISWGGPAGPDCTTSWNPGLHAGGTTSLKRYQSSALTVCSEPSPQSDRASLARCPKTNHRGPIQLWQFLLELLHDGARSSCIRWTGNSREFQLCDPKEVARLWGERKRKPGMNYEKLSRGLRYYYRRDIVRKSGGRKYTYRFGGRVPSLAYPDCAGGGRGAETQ
Summary of the method: as §1

ELF3 = molecular target: T11, ELF3 (Homo sapiens, UniProt P78545 1-371); conditions: protein: recombinant; tags: N-terminal GST; dsDNA, one strand shown
T11 sequence: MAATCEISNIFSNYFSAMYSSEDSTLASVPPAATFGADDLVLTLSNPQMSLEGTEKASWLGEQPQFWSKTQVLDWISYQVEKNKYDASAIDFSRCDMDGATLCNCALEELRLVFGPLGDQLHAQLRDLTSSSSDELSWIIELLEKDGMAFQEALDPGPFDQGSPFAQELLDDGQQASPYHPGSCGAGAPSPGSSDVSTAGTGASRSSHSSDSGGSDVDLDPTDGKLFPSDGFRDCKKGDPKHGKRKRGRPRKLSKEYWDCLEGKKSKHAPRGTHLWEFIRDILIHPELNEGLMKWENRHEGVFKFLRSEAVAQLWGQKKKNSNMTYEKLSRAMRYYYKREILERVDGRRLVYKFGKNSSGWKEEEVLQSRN
Summary of the method: as §1

CRX = CRX (Homo sapiens, UniProt O43186 1-299); conditions: protein: recombinant; tags: N-terminal GST; dsDNA, one strand shown
Sequence of CRX (O43186 whole entry): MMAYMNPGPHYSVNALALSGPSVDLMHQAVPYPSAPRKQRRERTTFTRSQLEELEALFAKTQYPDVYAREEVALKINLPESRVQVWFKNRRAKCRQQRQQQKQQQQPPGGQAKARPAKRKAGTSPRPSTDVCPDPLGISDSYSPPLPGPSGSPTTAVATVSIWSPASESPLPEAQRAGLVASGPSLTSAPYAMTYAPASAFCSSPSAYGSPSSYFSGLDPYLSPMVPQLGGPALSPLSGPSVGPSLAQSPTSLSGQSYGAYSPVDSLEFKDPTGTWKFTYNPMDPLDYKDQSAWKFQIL
Summary of the method: as §1

ETV1 = ETV1 (Homo sapiens, UniProt P50549 1-477); conditions: protein: recombinant; tags: N-terminal GST; dsDNA, one strand shown
Sequence of ETV1 (P50549 whole entry): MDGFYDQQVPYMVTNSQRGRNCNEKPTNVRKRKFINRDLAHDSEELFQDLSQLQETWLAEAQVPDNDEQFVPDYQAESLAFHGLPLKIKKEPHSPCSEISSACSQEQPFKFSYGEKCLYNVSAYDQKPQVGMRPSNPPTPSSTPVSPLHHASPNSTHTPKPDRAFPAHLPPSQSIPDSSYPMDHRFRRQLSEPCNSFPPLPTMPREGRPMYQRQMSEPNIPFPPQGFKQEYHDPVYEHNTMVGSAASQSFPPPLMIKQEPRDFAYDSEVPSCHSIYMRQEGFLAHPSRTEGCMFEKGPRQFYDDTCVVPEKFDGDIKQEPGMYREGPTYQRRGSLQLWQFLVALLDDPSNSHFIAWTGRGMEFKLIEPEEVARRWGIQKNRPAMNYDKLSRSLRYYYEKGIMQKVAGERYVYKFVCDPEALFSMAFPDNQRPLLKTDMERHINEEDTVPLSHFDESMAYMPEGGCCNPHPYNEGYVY
Summary of the method: as §1

ATATTC
binding signal (FLI1): 1.24 fold enrichment (6-mer frequency, TF over GST control) | binding signal (ELK1): 1.2 fold enrichment (6-mer frequency, TF over GST control) | binding signal (GABPA): 1.24 fold enrichment (6-mer frequency, TF over GST control) | binding signal (ERG): 1.18 fold enrichment (6-mer frequency, TF over GST control) | binding signal (ELF1): 1.28 fold enrichment (6-mer frequency, TF over GST control) | binding signal (EHF): 1.19 fold enrichment (6-mer frequency, TF over GST control) | binding signal (SPI1): 1.19 fold enrichment (6-mer frequency, TF over GST control) | binding signal (SPIB): 1.22 fold enrichment (6-mer frequency, TF over GST control) | binding signal (ELK3): 1.14 fold enrichment (6-mer frequency, TF over GST control) | binding signal (FEV): 1.19 fold enrichment (6-mer frequency, TF over GST control) | binding signal (ETV5): 1.27 fold enrichment (6-mer frequency, TF over GST control) | binding signal (HSF1): 2.2 fold enrichment (6-mer frequency, TF over GST control) | binding signal (SPIC): 1.3 fold enrichment (6-mer frequency, TF over GST control) | binding signal (ELF4): 1.29 fold enrichment (6-mer frequency, TF over GST control) | binding signal (ELK4): 1.31 fold enrichment (6-mer frequency, TF over GST control) | binding signal (ETV2): 1.22 fold enrichment (6-mer frequency, TF over GST control) | binding signal (ELF3): 1.38 fold enrichment (6-mer frequency, TF over GST control) | binding signal (CRX): 1.51 fold enrichment (6-mer frequency, TF over GST control) | binding signal (ETV1): 1.26 fold enrichment (6-mer frequency, TF over GST control)
